Consider 5 compounds from PubChem BioAssay.

Calls of active or inactive are those of the source.

For test [1], the system named is Plasmodium falciparum Sir2 (PF13_0152, Sir2A). In words: pfSir2 binders on small-molecule microarrays, primary screen, biochemical, small-molecule microarray, 635 nm fluorescence (AID 1098).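 Further: score merges spot fluorescence intensity with its signal-to-noise ratio.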 To be noted: small-molecule microarray binding, fluorescence 635 nm; higher = more signal.
The nature of test [2]: small-molecule microarray binders of probe aDKK1, primary screen, biochemical, biotinylated probe, 635/667 nm fluorescence (AID 1099).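 Further: score merges 667nm spot fluorescence with signal to noise across triplicate slides.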 To be noted: higher = more signal.
A short description of test [3]: small-molecule microarray binders of probe aCHRDL2, primary screen, biochemical, biotinylated probe, 635/667 nm fluorescence (AID 1100). Conditions: higher = more signal.
A short description of test [4]: splicing luciferase reporter signal modulators, primary screen, spliceosome inhibition project, cell-based, HEK293, splice +/- reporter (AID 1101).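 Further: HEK293 cells carrying a splicing-competent luciferase reporter gene; test concentration not given here.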 To be noted: luminescence, 24 h, higher = more signal, called active from +8 up or from −8 down.
The target of test [5] is Fibroblast growth factor 10 (Homo sapiens) (UniProt O15520). The experiment in a line: FGF10 binders on small-molecule microarrays, primary screen, biochemical, small-molecule microarray, 635 nm fluorescence (AID 1102). To be noted: FGF10 binding, fluorescence 635 nm, higher = more signal.
Test [6] has as its system glycogen synthase kinase-3 (GSK3A per assay name; protocol says GSK3B). The experiment in a line: GSK3 binders on small-molecule microarrays, primary screen, biochemical, small-molecule microarray, 635 nm fluorescence, GSK3A (AID 1103). Further: the record names both GSK3A and GSK3B. Conditions: small-molecule microarray binding, fluorescence 635 nm; higher = more signal.
Test [7] deals with Epidermal growth factor receptor (Homo sapiens) (UniProt P00533). In words: EGFR binders on small-molecule microarrays, primary screen, biochemical, small-molecule microarray, 635 nm fluorescence (AID 1104).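 Further: score merges 667 nm emission intensity with spot signal to noise over triplicate slides.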 To be noted: EGFR binding, higher = more signal.
Test [8] deals with Follistatin-related protein 3 (Homo sapiens) (UniProt O95633). In words: FSTL3 binders on small-molecule microarrays, primary screen, biochemical, small-molecule microarray, 635 nm fluorescence (AID 1105).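 Further: score merges emission near 667 nm and signal to noise per printed spot across three slides.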 To be noted: FSTL3 binding, higher = more signal.
Test [9] concerns the target Dickkopf-related protein 1 (Homo sapiens) (UniProt O94907). The experiment in a line: DKK1 binders on small-molecule microarrays, primary screen, biochemical, small-molecule microarray, 635 nm fluorescence scan (AID 1106).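 Further: score merges emission near 667 nm with signal to noise over three replicate slides.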 To be noted: DKK1 binding, higher = more signal.
The test system of test [10] is Inhibin beta A chain (activin A). In words: INHBA (activin A) binders on microarrays, primary screen, biochemical, small-molecule microarray, 635 nm fluorescence scan (AID 1107).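 Further: mouse activin A protein probed at 4.33 µg/mL on printed slides; score merges bound-protein fluorescence near 667 nm with spot signal-to-noise.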 Conditions: small-molecule microarray binding, higher = more signal.
The subject of test [11] is Human papillomavirus type 1a protein E7 (residues 44-93). In words: HPV1a E7 fragment binders on microarrays, primary screen, biochemical, small-molecule microarray, residues 44-93, 635 nm fluorescence (AID 1108).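 Further: E7 fragment applied at 1 µg/mL in TBST for 1 h at 4 C; score combines spot fluorescence with its signal to noise ratio.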 To be noted: small-molecule microarray binding, fluorescence 635 nm; higher = more signal.
The nature of test [12]: modulators of HCV replicon luciferase signal, primary screen, HCV replication inhibitor project, Huh7 cells, luciferase reporter (AID 1109).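 Further: huh7 hepatoma cells harbouring a luciferase neomycin HCV replicon reporter; luciferase luminescence as measure of HCV replicon replication; test concentration not given here.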 Conditions: 48 h, higher = more signal.
For test [13], the target named is Left-right determination factor 2 (Homo sapiens) (UniProt O00292). In words: LEFTY2 binders on small-molecule microarrays, primary screen, biochemical, small-molecule microarray, 635 nm fluorescence scan (AID 1110). To be noted: LEFTY2 binding, higher = more signal.
Test [14] deals with Calmodulin-1 (Homo sapiens) (UniProt P0DP23). The experiment in a line: CALM1 binders on microarrays, EGTA buffer, profiling panel, biochemical, small-molecule microarray, Cy5-labelled CALM1 (AID 1111).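 Further: labelled calmodulin applied in Tris saline Tween buffer holding calcium plus EGTA and DTT.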 Conditions: Cy5-CALM1 binding fluorescence, higher = more signal.
Test [15] shares this target. The experiment in a line: calcium-bound CALM1 binders on microarrays, profiling panel, artefact control for SMM control-protein annotation, biochemical, small-molecule microarray, Cy5-labelled CALM1, plus calcium (AID 1112).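 Further: score merges spot fluorescence with signal to noise from triplicate slides.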 To be noted: Cy5-CALM1 binding fluorescence, higher = more signal.
The nature of test [16]: small-molecule microarray binders of probe aWnt5a, primary screen, biochemical, biotinylated probe, 635/667 nm fluorescence (AID 1113).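 Further: score merges 667 nm fluorescence intensity with signal-to-noise per printed feature.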 Conditions: higher = more signal.
A short description of test [17]: small-molecule microarray binders of probe aShh, primary screen, biochemical, biotinylated probe, 635/667 nm fluorescence (AID 1114).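 Further: probe is biotin-labelled aShh protein from a stem cell growth factor screen; measures binding of labelled protein to compounds printed on the slide; score merges feature fluorescence at 667 nm with signal-to-noise.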 Conditions: higher = more signal.
Test [18] can be described thus: small-molecule microarray binders of probe aNog, primary screen, biochemical, biotinylated probe, 635/667 nm fluorescence (AID 1115).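 Further: probe is biotinylated aNog protein used at 0.15 µg/mL for 1 h at 4 C; z-score combines 667 nm fluorescence of each spot with its signal to noise.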 To be noted: higher = more signal.
In test [19] the target is Torsin-1A-interacting protein 1 (Homo sapiens) (UniProt Q5JTV8). The experiment in a line: LAP1 binders from COS7 cell lysate, primary screen, small-molecule microarray, 635/667 nm fluorescence (AID 1116). To be noted: COS7-hLAP1 lysate binding, 635 nm fluorescence, higher = more signal.
Test [20] deals with Alpha-bungarotoxin (Bungarus multicinctus) (UniProt P60615). In words: alpha-bungarotoxin binders on microarray, profiling panel, artefact control for SMM control protein annotation, biochemical, small-molecule microarray, Alexa647 label, 635/667 nm fluorescence (AID 1117). To be noted: alpha-BTX-A647 binding fluorescence, higher = more signal.
Chain of Alpha-bungarotoxin (Bungarus multicinctus) (P60615 whole entry, looked up): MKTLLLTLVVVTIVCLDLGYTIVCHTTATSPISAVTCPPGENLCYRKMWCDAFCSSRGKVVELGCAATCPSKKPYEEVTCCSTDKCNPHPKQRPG

Chain of Epidermal growth factor receptor (Homo sapiens) (P00533 whole entry, looked up): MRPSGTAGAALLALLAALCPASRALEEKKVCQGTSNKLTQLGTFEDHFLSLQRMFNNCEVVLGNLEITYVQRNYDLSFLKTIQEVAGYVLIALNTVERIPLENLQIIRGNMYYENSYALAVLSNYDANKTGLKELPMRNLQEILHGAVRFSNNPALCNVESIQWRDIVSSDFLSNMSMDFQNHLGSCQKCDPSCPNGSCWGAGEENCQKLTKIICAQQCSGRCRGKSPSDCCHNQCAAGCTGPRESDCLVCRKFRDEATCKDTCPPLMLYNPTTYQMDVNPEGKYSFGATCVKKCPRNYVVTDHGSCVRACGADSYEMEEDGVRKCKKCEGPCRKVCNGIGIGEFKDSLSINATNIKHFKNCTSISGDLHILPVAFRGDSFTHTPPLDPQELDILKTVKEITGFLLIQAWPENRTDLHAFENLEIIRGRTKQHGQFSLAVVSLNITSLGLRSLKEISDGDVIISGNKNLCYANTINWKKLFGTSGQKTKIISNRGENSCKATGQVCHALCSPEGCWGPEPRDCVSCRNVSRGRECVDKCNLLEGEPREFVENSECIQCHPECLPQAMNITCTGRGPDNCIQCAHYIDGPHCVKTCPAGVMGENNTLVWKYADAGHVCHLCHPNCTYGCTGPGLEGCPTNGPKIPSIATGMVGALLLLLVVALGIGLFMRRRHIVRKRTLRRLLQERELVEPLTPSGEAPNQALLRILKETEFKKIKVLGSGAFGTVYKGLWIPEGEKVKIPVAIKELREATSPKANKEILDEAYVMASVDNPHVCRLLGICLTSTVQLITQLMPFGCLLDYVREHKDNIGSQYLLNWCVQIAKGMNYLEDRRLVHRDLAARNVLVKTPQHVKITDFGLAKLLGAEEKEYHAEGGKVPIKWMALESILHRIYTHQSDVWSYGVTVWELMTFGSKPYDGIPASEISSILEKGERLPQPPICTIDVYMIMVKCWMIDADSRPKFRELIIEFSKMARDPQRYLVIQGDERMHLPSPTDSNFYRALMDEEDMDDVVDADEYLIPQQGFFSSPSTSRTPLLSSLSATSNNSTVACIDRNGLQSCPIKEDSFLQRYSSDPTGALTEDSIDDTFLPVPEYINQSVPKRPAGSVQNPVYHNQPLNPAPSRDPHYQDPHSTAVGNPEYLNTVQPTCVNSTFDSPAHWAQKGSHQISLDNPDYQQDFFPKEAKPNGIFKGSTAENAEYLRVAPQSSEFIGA
Chain of Fibroblast growth factor 10 (Homo sapiens) (O15520 whole entry, looked up): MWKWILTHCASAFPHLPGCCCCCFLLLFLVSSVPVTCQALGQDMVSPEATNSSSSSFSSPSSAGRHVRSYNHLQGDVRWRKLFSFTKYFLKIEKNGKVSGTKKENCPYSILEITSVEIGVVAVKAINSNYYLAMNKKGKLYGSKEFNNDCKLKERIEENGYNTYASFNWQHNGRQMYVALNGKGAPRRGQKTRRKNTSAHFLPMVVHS
Chain of Left-right determination factor 2 (Homo sapiens) (O00292 whole entry, looked up): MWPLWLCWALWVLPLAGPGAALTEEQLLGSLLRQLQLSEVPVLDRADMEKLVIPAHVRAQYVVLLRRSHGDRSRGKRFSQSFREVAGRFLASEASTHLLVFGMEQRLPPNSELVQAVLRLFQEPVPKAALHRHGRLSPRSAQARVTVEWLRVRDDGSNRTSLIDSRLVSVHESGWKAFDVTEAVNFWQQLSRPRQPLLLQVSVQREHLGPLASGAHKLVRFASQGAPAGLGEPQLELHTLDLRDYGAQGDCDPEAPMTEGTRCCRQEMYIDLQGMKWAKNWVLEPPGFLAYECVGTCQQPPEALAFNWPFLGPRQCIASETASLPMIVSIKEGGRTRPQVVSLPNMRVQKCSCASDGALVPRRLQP
Chain of Dickkopf-related protein 1 (Homo sapiens) (O94907 whole entry, looked up): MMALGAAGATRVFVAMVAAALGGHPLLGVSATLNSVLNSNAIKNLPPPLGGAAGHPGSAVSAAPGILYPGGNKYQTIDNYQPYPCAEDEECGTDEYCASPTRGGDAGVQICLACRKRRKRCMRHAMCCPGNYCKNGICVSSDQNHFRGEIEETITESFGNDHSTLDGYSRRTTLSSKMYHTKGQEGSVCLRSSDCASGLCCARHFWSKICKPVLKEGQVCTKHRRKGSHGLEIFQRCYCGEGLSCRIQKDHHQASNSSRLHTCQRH
Chain of Follistatin-related protein 3 (Homo sapiens) (O95633 whole entry, looked up): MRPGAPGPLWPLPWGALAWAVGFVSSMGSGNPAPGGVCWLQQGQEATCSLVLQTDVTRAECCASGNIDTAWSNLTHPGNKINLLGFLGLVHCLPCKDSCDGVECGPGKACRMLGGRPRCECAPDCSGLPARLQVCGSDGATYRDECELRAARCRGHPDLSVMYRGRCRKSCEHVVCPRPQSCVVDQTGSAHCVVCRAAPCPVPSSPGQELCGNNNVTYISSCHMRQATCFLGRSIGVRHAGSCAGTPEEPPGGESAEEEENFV
Chain of Torsin-1A-interacting protein 1 (Homo sapiens) (Q5JTV8 whole entry, looked up): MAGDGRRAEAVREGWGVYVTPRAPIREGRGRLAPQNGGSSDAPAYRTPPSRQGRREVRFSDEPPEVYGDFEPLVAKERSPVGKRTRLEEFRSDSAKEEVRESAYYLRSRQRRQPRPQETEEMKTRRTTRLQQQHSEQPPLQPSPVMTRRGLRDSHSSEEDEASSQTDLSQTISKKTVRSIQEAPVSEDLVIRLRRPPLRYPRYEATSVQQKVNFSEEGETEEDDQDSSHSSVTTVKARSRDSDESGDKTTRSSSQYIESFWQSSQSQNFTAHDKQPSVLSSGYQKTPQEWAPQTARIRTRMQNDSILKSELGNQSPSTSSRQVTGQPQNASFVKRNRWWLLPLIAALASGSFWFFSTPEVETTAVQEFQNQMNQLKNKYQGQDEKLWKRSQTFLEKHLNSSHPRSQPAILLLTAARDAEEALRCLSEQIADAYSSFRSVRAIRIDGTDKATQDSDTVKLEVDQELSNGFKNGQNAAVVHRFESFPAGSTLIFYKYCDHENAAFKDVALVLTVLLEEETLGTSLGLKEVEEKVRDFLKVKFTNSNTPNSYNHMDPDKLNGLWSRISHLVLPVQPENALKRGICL

As to `CO[C@H]1O[C@H](CO)[C@@H](OC(=O)Nc2ccc(Br)cc2)[C@@H]2OC(=O)[C@H](Cc3cccc(Br)c3)C/C=C/C[C@@H](Cc3cccc(Br)c3)C(=O)O[C@@H]12`, the composite z-score is 0.272 in test [1]; -0.157 in [2]; 0.179 in [3]; 0.383 in test [5]; -1.05 in [6]; -0.461 in [7]. Moreover, the composite z-score in test [8] was 0.285; in test [9], -0.0367; in test [10], 0.0396; in test [11], -0.852; in test [13], -0.402; in test [14], 0.404. In addition, the composite z-score in test [15] was 0.609; in test [16], -0.12; in test [17] it was -0.221; in test [18], -0.1; in test [19], -0.284; in test [20], 0.386. The z-score was -0.838 (inactive) in [4] and -3.26 in test [12].
In the case of `COC(=O)[C@]1(Cc2ccccc2)N=C(c2ccc(OCCCO)cc2)O[C@@H]1c1ccccc1N=[N+]=[N-]`, the composite z-score in [1] is 1.54; in [2], 0.124; in test [3], 0.527; in test [5] it was 0.79; in test [6], 0.519; in [7] it was -0.0527. The composite z-score in test [8] was 0.257; in test [9], -0.0949; in test [10], 0.796; in test [11], 1.33; in test [13] it was 0.123; in test [14], 0.39. In addition, the composite z-score is 0.245 in test [15]; -0.0236 in test [16]; -0.0709 in test [17]; -0.595 in test [18]; -0.279 in [19]; 0.0359 in test [20]. Further, the results for the z-score in test [4] and in test [12] were -1.56 (inactive) and -3.25, respectively.
Consider `O=C1[C@H]2C=C(I)[C@H](C[C@@H]2OCCCCO)[C@@]12CO2`, for which the composite z-score was 1.15 in test [1]; -0.0509 in test [2]; 0.0634 in [3]; -0.0509 in [5]; 0.0622 in test [6]; -0.15 in test [7]. For the same compound, the composite z-score in test [8] was -0.0542; in test [9], 0.062; in test [10], 0.873; in test [11] it was -0.417; in [13], -0.244; in test [14], -0.754. Also, the composite z-score is -0.749 in [15]; -0.128 in [16]; 0.133 in [17]; 0.109 in test [18]; 0.452 in test [19]; -0.132 in test [20]. Also, the figures for the z-score in test [4] and in test [12] were 0.0898 (inactive) and -2.55, respectively.
As for `CCCNC(=O)[C@@H]1c2ccccc2C(=O)N(Cc2ccccc2OC)[C@H]1c1ccc(CO)cc1`, the composite z-score in test [1] is 1.37; in [2] it was 0.0051; in [3] it was 0.4; in test [5] it was 0.714; in [6], 0.68; in test [7], 0.0755. Also, the composite z-score in [8] is 0.995; in [9], 0.216; in test [10] it was -0.258; in test [11], 1.46; in [13] it was 0.146; in [14] it was 1.07. Also, the composite z-score is 0.485 in [15]; -0.0512 in test [16]; -0.173 in test [17]; 0.57 in test [18]; 0.239 in test [19]; 1.25 in test [20]. Moreover, the z-score in [4] was 0.233 (inactive); in test [12], -1.12.
In the case of `C=CCNC(=O)[C@@H]1[C@H]2C(=O)O[C@H](c3ccccc3)[C@H](c3ccccc3)N2[C@H](c2ccc(OCCO)cc2)[C@@]12C(=O)N(C(=O)OCCOC)c1ccc(C#CCNC(N)=O)cc12`, the composite z-score is 1.43 in test [1]; 0.478 in [2]; 0.747 in test [3]; 0.704 in test [5]; 0.549 in test [6]; 0.555 in test [7]. Further, the composite z-score in [8] is 0.898; in test [9], 0.554; in test [10] it was 1.2; in test [11], 0.79; in test [13], 0.735; in test [14], 0.597. The composite z-score is 0.386 in test [15]; 0.0136 in test [16]; 0.275 in test [17]; -0.42 in test [18]; 0.55 in [19]; 1.53 in test [20]. The figures for the z-score in test [4] and in test [12] were 0.184 (inactive) and -0.635, respectively.
